Test results published in PMC7862700, “An all-to-all approach to the identification of sequence-specific readers for epigenetic DNA modifications on cytosine”.

Key:
Experiment in all cases: DAPPL (digital affinity profiling via proximity ligation, sequencing); 10 mM Tris-HCl pH 7.5, 50 mM NaCl, 1 mM DTT, 4% glycerol, room temperature, 30 min; GST-TFs on glutathione beads, 16-mer random dsDNA library, 0.1% formaldehyde crosslink after washing; high values mean tight binding
FEV = molecular target: T1, FEV (Homo sapiens, UniProt Q99581 1-238); details: protein: recombinant; tags: N-terminal GST; dsDNA, one strand shown
T1 sequence: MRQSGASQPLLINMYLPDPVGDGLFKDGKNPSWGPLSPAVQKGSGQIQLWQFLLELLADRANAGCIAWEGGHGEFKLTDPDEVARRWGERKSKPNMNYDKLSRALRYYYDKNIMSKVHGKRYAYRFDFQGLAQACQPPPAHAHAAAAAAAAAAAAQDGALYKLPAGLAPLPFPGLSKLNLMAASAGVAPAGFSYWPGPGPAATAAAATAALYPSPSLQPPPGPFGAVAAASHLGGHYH
Procedure, shortened: (§1)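 Pools of DNA-barcoded human transcription factors, expressed in yeast as GST fusions on glutathione beads and combined with a tag-only sample, were incubated with 200 nmole of a 16-mer random double-stranded DNA library. Incubation took 30 min at room temperature in Tris/NaCl/DTT/glycerol buffer and was followed by washing, 0.1% formaldehyde crosslinking, proximity ligation (BsaI/T4 ligase, 1 h, 37 °C), PCR amplification and sequencing on an Illumina NextSeq500. Binding signal is the ratio of a hexamer's read frequency for a factor to its frequency for the tag-only sample.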

ETV5 = ETV5 (Homo sapiens, UniProt P41161 1-510); details: protein: recombinant; tags: N-terminal GST; dsDNA, one strand shown
Procedure, shortened: as §1

HSF1 = HSF1 (Homo sapiens, UniProt Q00613 1-529); details: protein: recombinant; tags: N-terminal GST; chain copies: 3; dsDNA, one strand shown
Procedure, shortened: as §1

SPIC = molecular target: T2, SPIC (Homo sapiens, UniProt Q8N5J4 1-248); details: protein: recombinant; tags: N-terminal GST; dsDNA, one strand shown
T2 sequence: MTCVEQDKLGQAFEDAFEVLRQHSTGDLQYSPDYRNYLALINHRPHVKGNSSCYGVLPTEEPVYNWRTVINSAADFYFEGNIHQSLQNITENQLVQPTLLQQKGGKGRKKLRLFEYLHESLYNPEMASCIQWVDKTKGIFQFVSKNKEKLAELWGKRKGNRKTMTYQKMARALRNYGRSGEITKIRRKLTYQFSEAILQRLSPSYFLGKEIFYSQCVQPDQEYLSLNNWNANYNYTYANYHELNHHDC
Procedure, shortened: as §1

ELF4 = ELF4 (Homo sapiens, UniProt Q99607 1-663); details: protein: recombinant; tags: N-terminal GST; dsDNA, one strand shown
Procedure, shortened: as §1

ELK4 = molecular target: T3, ELK4 (Homo sapiens, UniProt P28324-2 1-405); details: protein: recombinant; tags: N-terminal GST; dsDNA, one strand shown
T3 sequence: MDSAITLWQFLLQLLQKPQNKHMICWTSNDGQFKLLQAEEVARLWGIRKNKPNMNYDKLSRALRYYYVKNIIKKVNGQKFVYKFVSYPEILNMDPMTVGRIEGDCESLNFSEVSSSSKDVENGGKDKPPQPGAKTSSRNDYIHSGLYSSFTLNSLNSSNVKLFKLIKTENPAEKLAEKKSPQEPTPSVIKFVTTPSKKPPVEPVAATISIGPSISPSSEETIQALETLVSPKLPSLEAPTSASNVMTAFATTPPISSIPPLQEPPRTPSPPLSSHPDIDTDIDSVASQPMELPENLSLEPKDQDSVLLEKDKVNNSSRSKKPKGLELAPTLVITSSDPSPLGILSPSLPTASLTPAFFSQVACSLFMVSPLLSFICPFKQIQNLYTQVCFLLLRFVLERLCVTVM
Procedure, shortened: as §1

ETV2 = molecular target: T4, ETV2 (Homo sapiens, UniProt O00321 1-342); details: protein: recombinant; tags: N-terminal GST; dsDNA, one strand shown
T4 sequence: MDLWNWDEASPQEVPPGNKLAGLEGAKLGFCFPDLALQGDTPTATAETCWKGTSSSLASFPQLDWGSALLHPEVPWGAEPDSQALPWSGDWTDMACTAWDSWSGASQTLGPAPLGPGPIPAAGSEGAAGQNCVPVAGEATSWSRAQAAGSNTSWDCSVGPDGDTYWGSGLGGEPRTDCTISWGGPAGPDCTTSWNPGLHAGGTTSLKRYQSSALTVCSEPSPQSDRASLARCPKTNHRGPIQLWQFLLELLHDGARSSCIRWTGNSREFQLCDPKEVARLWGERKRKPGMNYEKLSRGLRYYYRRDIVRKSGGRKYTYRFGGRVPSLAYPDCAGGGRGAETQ
Procedure, shortened: as §1

ELF3 = molecular target: T5, ELF3 (Homo sapiens, UniProt P78545 1-371); details: protein: recombinant; tags: N-terminal GST; dsDNA, one strand shown
T5 sequence: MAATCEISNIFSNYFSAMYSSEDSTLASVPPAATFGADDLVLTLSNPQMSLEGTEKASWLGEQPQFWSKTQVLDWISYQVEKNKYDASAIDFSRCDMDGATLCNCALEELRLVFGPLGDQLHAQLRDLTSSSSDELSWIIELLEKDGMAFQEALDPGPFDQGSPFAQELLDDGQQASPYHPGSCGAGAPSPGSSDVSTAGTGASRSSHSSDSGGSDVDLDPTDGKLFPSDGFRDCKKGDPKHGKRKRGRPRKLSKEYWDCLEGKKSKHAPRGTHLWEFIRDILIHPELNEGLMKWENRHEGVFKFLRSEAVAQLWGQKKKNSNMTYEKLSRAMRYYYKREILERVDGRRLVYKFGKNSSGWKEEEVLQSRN
Procedure, shortened: as §1

CRX = CRX (Homo sapiens, UniProt O43186 1-299); details: protein: recombinant; tags: N-terminal GST; dsDNA, one strand shown
Procedure, shortened: as §1

ETV1 = ETV1 (Homo sapiens, UniProt P50549 1-477); details: protein: recombinant; tags: N-terminal GST; dsDNA, one strand shown
Procedure, shortened: as §1

ELF4, sequence (Q99607 whole entry): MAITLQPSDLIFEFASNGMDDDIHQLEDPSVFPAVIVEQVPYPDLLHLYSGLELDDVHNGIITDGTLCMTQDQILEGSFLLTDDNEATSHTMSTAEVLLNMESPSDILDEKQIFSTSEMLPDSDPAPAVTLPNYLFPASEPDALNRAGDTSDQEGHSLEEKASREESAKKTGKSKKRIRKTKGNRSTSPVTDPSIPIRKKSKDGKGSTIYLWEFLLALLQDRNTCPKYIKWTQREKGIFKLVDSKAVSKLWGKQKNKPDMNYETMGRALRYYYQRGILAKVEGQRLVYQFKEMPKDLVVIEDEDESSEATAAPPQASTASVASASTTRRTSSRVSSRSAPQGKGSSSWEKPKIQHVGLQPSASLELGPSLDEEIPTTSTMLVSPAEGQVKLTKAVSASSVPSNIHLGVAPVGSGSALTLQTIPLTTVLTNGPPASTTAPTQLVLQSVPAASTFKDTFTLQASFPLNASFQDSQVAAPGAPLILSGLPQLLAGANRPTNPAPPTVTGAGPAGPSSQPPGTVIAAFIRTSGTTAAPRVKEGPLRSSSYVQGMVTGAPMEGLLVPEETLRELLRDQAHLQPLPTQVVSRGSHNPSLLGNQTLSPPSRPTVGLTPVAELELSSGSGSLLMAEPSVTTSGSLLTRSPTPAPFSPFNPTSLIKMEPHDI
HSF1, sequence (Q00613 whole entry): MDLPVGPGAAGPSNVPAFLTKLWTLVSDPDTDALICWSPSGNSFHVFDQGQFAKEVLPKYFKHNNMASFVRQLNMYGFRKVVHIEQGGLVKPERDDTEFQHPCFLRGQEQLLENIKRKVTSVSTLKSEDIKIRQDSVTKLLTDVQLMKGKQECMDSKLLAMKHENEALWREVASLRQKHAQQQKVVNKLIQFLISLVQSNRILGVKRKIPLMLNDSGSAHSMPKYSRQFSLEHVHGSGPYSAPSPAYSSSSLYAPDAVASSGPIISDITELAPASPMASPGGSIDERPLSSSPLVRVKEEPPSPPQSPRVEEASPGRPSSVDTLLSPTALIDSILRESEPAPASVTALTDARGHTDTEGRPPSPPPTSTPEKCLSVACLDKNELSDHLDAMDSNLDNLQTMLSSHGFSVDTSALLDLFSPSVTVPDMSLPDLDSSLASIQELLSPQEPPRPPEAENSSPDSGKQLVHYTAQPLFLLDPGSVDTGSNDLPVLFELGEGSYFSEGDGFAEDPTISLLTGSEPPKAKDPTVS
ETV1, sequence (P50549 whole entry): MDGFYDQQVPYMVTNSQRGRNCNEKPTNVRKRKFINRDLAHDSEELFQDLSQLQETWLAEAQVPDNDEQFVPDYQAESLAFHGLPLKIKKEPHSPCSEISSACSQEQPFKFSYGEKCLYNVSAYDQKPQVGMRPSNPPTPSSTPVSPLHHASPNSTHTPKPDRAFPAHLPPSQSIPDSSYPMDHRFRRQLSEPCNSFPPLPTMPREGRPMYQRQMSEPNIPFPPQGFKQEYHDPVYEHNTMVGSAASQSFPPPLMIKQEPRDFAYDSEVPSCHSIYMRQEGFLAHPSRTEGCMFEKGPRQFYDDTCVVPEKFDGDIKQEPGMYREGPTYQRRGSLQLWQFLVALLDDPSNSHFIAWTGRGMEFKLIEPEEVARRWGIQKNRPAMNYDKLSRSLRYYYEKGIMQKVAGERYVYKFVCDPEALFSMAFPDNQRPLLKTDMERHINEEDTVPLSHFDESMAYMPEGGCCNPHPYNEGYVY
ETV5, sequence (P41161 whole entry): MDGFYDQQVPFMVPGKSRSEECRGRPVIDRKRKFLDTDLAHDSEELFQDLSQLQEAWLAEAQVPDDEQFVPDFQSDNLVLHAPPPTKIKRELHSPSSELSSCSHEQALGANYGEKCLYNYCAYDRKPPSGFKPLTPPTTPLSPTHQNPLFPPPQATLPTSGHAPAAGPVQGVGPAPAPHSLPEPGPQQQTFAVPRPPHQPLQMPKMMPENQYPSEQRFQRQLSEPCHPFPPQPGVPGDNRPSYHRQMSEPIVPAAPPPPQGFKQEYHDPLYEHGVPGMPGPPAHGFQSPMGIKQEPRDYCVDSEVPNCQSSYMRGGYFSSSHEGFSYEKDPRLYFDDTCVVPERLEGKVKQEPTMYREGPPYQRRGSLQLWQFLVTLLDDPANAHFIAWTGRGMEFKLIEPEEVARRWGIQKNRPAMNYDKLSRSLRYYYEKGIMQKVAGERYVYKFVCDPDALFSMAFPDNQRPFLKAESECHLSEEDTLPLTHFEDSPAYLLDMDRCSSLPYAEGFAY
CRX, sequence (O43186 whole entry): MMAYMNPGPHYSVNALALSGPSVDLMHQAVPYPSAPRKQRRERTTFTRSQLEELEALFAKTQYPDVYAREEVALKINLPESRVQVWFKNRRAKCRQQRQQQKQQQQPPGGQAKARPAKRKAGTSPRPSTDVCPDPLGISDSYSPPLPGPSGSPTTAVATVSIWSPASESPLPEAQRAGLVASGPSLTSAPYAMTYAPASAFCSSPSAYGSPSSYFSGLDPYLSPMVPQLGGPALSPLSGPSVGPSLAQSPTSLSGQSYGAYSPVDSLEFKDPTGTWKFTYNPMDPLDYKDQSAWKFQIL

Sequence	binding signal (FEV)	binding signal (ETV5)	binding signal (HSF1)	binding signal (SPIC)	binding signal (ELF4)	binding signal (ELK4)	binding signal (ETV2)	binding signal (ELF3)	binding signal (CRX)	binding signal (ETV1)
CCCACT	1.5 fold enrichment (6-mer frequency, TF over GST control)	1.33 fold enrichment (6-mer frequency, TF over GST control)	1.07 fold enrichment (6-mer frequency, TF over GST control)	1.27 fold enrichment (6-mer frequency, TF over GST control)	1.43 fold enrichment (6-mer frequency, TF over GST control)	1.24 fold enrichment (6-mer frequency, TF over GST control)	1.37 fold enrichment (6-mer frequency, TF over GST control)	1.18 fold enrichment (6-mer frequency, TF over GST control)	1.14 fold enrichment (6-mer frequency, TF over GST control)	1.34 fold enrichment (6-mer frequency, TF over GST control)
ATGGGT	1.28 fold enrichment (6-mer frequency, TF over GST control)	1.5 fold enrichment (6-mer frequency, TF over GST control)	1.08 fold enrichment (6-mer frequency, TF over GST control)	1.36 fold enrichment (6-mer frequency, TF over GST control)	1.35 fold enrichment (6-mer frequency, TF over GST control)	1.33 fold enrichment (6-mer frequency, TF over GST control)	1.36 fold enrichment (6-mer frequency, TF over GST control)	1.31 fold enrichment (6-mer frequency, TF over GST control)	1.11 fold enrichment (6-mer frequency, TF over GST control)	1.21 fold enrichment (6-mer frequency, TF over GST control)
TAAATC	1.21 fold enrichment (6-mer frequency, TF over GST control)	1.23 fold enrichment (6-mer frequency, TF over GST control)	1.9 fold enrichment (6-mer frequency, TF over GST control)	1.2 fold enrichment (6-mer frequency, TF over GST control)	1.3 fold enrichment (6-mer frequency, TF over GST control)	1.27 fold enrichment (6-mer frequency, TF over GST control)	1.12 fold enrichment (6-mer frequency, TF over GST control)	1.2 fold enrichment (6-mer frequency, TF over GST control)	2.81 fold enrichment (6-mer frequency, TF over GST control)	1.26 fold enrichment (6-mer frequency, TF over GST control)
ACCCGA	1.1 fold enrichment (6-mer frequency, TF over GST control)	1.08 fold enrichment (6-mer frequency, TF over GST control)	1.21 fold enrichment (6-mer frequency, TF over GST control)	1.08 fold enrichment (6-mer frequency, TF over GST control)	1.03 fold enrichment (6-mer frequency, TF over GST control)	1.04 fold enrichment (6-mer frequency, TF over GST control)	1.17 fold enrichment (6-mer frequency, TF over GST control)	1.11 fold enrichment (6-mer frequency, TF over GST control)	1.1 fold enrichment (6-mer frequency, TF over GST control)	1.1 fold enrichment (6-mer frequency, TF over GST control)
CGTCTC	1.46 fold enrichment (6-mer frequency, TF over GST control)	1.46 fold enrichment (6-mer frequency, TF over GST control)	1.42 fold enrichment (6-mer frequency, TF over GST control)	1.47 fold enrichment (6-mer frequency, TF over GST control)	1.55 fold enrichment (6-mer frequency, TF over GST control)	1.49 fold enrichment (6-mer frequency, TF over GST control)	1.27 fold enrichment (6-mer frequency, TF over GST control)	1.46 fold enrichment (6-mer frequency, TF over GST control)	1.18 fold enrichment (6-mer frequency, TF over GST control)	1.43 fold enrichment (6-mer frequency, TF over GST control)
TCTCAT	1.27 fold enrichment (6-mer frequency, TF over GST control)	1.39 fold enrichment (6-mer frequency, TF over GST control)	1.29 fold enrichment (6-mer frequency, TF over GST control)	1.46 fold enrichment (6-mer frequency, TF over GST control)	1.25 fold enrichment (6-mer frequency, TF over GST control)	1.37 fold enrichment (6-mer frequency, TF over GST control)	1.46 fold enrichment (6-mer frequency, TF over GST control)	1.32 fold enrichment (6-mer frequency, TF over GST control)	1.36 fold enrichment (6-mer frequency, TF over GST control)	1.38 fold enrichment (6-mer frequency, TF over GST control)
CTGAGC	1.21 fold enrichment (6-mer frequency, TF over GST control)	1.12 fold enrichment (6-mer frequency, TF over GST control)	1.09 fold enrichment (6-mer frequency, TF over GST control)	1.08 fold enrichment (6-mer frequency, TF over GST control)	1.19 fold enrichment (6-mer frequency, TF over GST control)	1.14 fold enrichment (6-mer frequency, TF over GST control)	1.37 fold enrichment (6-mer frequency, TF over GST control)	1.16 fold enrichment (6-mer frequency, TF over GST control)	1.3 fold enrichment (6-mer frequency, TF over GST control)	1.15 fold enrichment (6-mer frequency, TF over GST control)
CGCCTA	1.11 fold enrichment (6-mer frequency, TF over GST control)	1.18 fold enrichment (6-mer frequency, TF over GST control)	1.15 fold enrichment (6-mer frequency, TF over GST control)	1.36 fold enrichment (6-mer frequency, TF over GST control)	1.12 fold enrichment (6-mer frequency, TF over GST control)	1.28 fold enrichment (6-mer frequency, TF over GST control)	1.13 fold enrichment (6-mer frequency, TF over GST control)	1.06 fold enrichment (6-mer frequency, TF over GST control)	1.18 fold enrichment (6-mer frequency, TF over GST control)	1.12 fold enrichment (6-mer frequency, TF over GST control)
